Data reported in PubChem BioAssay (Tox21).
A number with no mark means an inactive call. Where a call stands in place of a potency, no number is given. The source made the active and inactive calls. The call rests on the fitted dose curve; in most records, active means well fitted cell-killing curve with a large enough effect in the repeat runs; inconclusive means weak or mixed curves, or effect the other way; inactive means flat fitted curve, though single readings scatter.
Potency means the concentration at half of the fitted maximal effect.

Assay: qHTS assay to identify small molecule HDAC inhibitors - cell viability counter screen (AID 1259365); further: nearly all actives have a fitted effect of over 50% in size
Settings: HCT-116 viability, CellTiter-Glo ATP luminescence, 2 h; series mostly up to 92.4 µM
Description: U.S. Tox21 Program National Center for Advancing Translational Sciences [NCATS] NIH Chemical Genomics Center [NCGC] U.S. Environmental Protection Agency [EPA] National Institutes of Environmental Health Sciences [NIEHS] National Toxicology Program [NTP] U.S. Food and Drug Administration [FDA] Tox21 Assay Overview: Histone deacetylases (HDACs) are a group of epigenetic enzymes that regulate gene expression by histone deacetylation. HDACs are capable of introducing epigenetic modifications and such aberrations contribute to the onset and progression of several human diseases, thus making HDACs a popular therapeutic target. For identifying endogenous class I/II HDAC inhibitors a homogenous, luminogenic HDAC I/II cell based assay was used to measure the relative activity of class I and II HDACs from cells. Wild type HCT-116 cells were used to screen Tox21 compound libraries for identifying class I/II HDAC inhibitors.
Tox21 Assay Protocol Summary: HCT-116 cells were dispensed at 1,500 per well in 5uL of culture medium into white solid bottom 1536-well plates (Greiner Bio-One, Monroe, NC) using a Multidrop Combi (Thermo Scientific, Waltham, MA) dispenser. The assay plates were incubated at 37 C and 5% CO2 for an overnight, and then 23nL of compounds dissolved in DMSO and positive control were transferred using a Pintool station (Wako, San Diego, CA). The assay plates were incubated at 37C and 5% CO2 for 2hr. After compound treatment, 4uL of CellTiter-Glo reagent (Promega Corporation, Madison, WI) was added to each well of the assay plates using Flying Reagent Dispenser (FRD, Aurora Discovery, San Diego, CA) and incubated the assay plates at room temperature for 30min. The luminescence signal was quantified using a ViewLux plate reader (Perkin Elmer, Shelton, CT).
With `CC1(C)C(=O)N(CO)C(=O)N1CO` the Potency was “inactive”.
For `C=C(c1ccc(C(=O)O)cc1)c1cc2c(cc1C)C(C)(C)CCC2(C)C`, the Potency was “inactive”.
For `COC(=O)[C@]1(C)CCC[C@@]2(C)[C@H]1CC=C1C=C(C(C)C)CC[C@@H]12`, the Potency was “inactive”.
With `CC1CCCCC1` the Potency was “inactive”.
For `S=P(N1CC1)(N1CC1)N1CC1`, the Potency was “inactive”.
With `CCCCCCCCCCc1ccccc1` the Potency was “inactive”.
For `CS(C)(=O)=O`, the Potency was “inactive”.
In the case of `COCC(=O)O[C@]1(CCN(C)CCCc2nc3ccccc3[nH]2)CCc2cc(F)ccc2[C@@H]1C(C)C`, the Potency was “inactive”.
For `CNCC[C@H](Oc1cccc2ccccc12)c1cccs1`, the Potency was “inactive”.
For `CCOCN(C(=O)CS(=O)(=O)O)c1c(C)cccc1CC`, the Potency was “inactive”.
For `CCN=C1C=CC(=C(c2ccc(N(CC)CC)cc2)c2ccc(N(CC)CC)cc2)c2ccccc21`, the Potency was 34.2 µM (active).
In the case of `CC(CN(C)C)CN1c2ccccc2CCc2ccccc21` (stereo not given), the Potency was “inactive”.
In the case of `COc1cccc(OC)c1O`, the Potency was “inactive”.
In the case of `O=C1c2c(O)ccc([N+](=O)[O-])c2C(=O)c2c([N+](=O)[O-])ccc(O)c21`, the Potency was 21.5 µM (active).
For `O=C(Oc1ccccc1)c1cccc(C(=O)Oc2ccccc2)c1`, the Potency was “inactive”.
For `CC(=O)O[C@@H]1C[C@@H]2CC[C@@]1(C)C2(C)C`, the Potency was “inactive”.
With `CCCOc1sc(C(=O)N2CCC(c3cc(CN)ccc3F)CC2)c(C)c1Br` the Potency was 62.8 µM (active).
For `CO[Si](CCC1CCC2OC2C1)(OC)OC` (stereo not given), the Potency was “inactive”.
For `CC(C)c1cccc(C(C)C)c1N1C(=O)c2ccc(O)cc2C1=O`, the Potency was “inactive”.
`O=S(=O)(O)c1cc(S(=O)(=O)O)c2ccc3c(S(=O)(=O)O)cc(S(=O)(=O)O)c4ccc1c2c43` gave an activity change, negative = cytotoxicity of 1.04% [at 19 µM].
With `CC(C)=CCCC(C)O` (stereo not given) the Potency was “inactive”.
In the case of `CC(COC(=O)c1ccccc1)OC(=O)c1ccccc1` (stereo not given), the Potency was “inactive”.
For `COC(=O)C1=C(C)NC(C)=C(C(=O)OCCCN2CCC(c3ccccc3)(c3ccccc3)CC2)C1c1cccc([N+](=O)[O-])c1` (stereo not given), the Potency was “inactive”.
In the case of `C[Si](C)O[Si](C)C`, the Potency was “inactive”.
For `CCOC(/C=C(\C)CCC=C(C)C)OCC`, the Potency was “inactive”.
With `O=C(O)CC(=O)O` the Potency was “inactive”.
In the case of `c1ccc(Sc2ccccc2)cc1`, the Potency was “inactive”.
With `CC1=C(/C=C/C(C)=C/C=C/C(C)=C/C(=O)Nc2ccc(O)cc2)C(C)(C)CCC1` the Potency was “inactive”.
In the case of `O[C@@H](c1cc(C(F)(F)F)nc2c(C(F)(F)F)cccc12)[C@H]1CCCCN1`, the Potency was “inactive”.
With `CCCCCCCC/C=C/CCCOC(C)=O` the Potency was “inactive”.
With `CN(C)CCN1CCOCC1` the Potency was “inactive”.
In the case of `CC(C)c1ccccc1N`, the Potency was “inactive”.
In the case of `Cc1cccc(C)c1NC(=O)CN1CCN(CCCC(c2ccc(F)cc2)c2ccc(F)cc2)CC1`, the Potency was “inactive”.
In the case of `Clc1ccc(C(c2ccccc2Cl)C(Cl)Cl)cc1` (stereo not given), the Potency was “inactive”.
For `OCCCc1cccnc1`, the Potency was “inactive”.
For `Oc1ccc(-c2ccc(O)cc2)cc1`, the Potency was “inactive”.
For `CCCCCCS`, the Potency was “inactive”.
With `CC[N+](CC)(CC)Cc1ccccc1` the Potency was “inactive”.
For `CC(C)(C)c1cc(/C=C2\SC(=N)NC2=O)cc(C(C)(C)C)c1O`, the Potency was “inactive”.
In the case of `Cc1c(C)n(Cc2ccccc2)c2ccc(C(=O)OCCN(C)C)cc12`, the Potency was “inactive”.
